Source: PubChem (several laboratories)
IEC-6 cytotox – kills IEC-6 intestinal cells in KLF5 counter-screen; IEC-6 cytotoxicity, luminescence viability; inhibition, % at 5 µM; 290,000 compounds, 0.78% hits; AID 1825
KLF5 inhibitor – suppresses KLF5 promoter-driven expression; DLD-1 KLF5 promoter-luciferase reporter, luminescence; inhibition, % at 5 µM; 290,000 compounds, 0.23% hits; AID 1700;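 active = inhibition above a per-plate limit of that plate's mean compound inhibition plus 3 SD, cut at about 60% in these data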;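 also: higher means less KLF5 promoter-driven luciferase light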
BaF3 parental – parental Ba/F3 viability inhibition as JAK2V617F counter-screen. CellTiter-Glo ATP luminescence. inhibition, % at 5.6 µM. AID 1486. 220,000 compounds, 1.1% hits;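 active = inhibition above a per-campaign cutoff, the mean inhibition of all tested compounds plus 3 SD, cut at about 27% in these data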
aSyn UTR inh – MLPCN primary screen, SNCA 5' untranslated region; alpha-synuclein 5'UTR reporter, inhibitor activity; inhibition, % (tested at 7.5 µM); 300,000 compounds, 0.82% hits; in the data active = inhibition above about 60%; inconclusive = no clear call, values can overlap the other calls;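 also: H4 neuroglioblastoma cells stably carrying SNCA 5'UTR luciferase fusion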
APP transl inh – APP translation inhibition. SH-SY5Y APP 5'UTR-luciferase reporter, luminescence. inhibition, % at 2 µM. 190,000 compounds, 0.82% hits;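 active = inhibition above a set limit, derived from the sample mean plus 3 SD, cut at about 45% in these data; inconclusive = one replicate passes the limit while the other fails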
Ba/F3 V617F tox – reduce viability of Ba/F3 cells dependent on JAK2V617F. Ba/F3 EpoR-JAK2V617F viability, ATP luminescence. 220,000 compounds, 1.1% hits. AID 1446. inhibition, % at 5.6 µM;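 active = inhibition above the campaign mean plus 3 SD over all tested compounds, cut at about 24% in these data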;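 also: cytokine-independent growth of Ba/F3 cells driven by EpoR plus mutant JAK2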
IEC-6 cytotox cf – IEC-6 cytotoxicity, confirmation assay; shares compounds with IEC-6 cytotox; IEC-6 rat intestinal epithelial viability, luminescence; inhibition, % at 5 µM; 1,900 compounds, 63% hits; AID 1907
Of the large screens only hits and unclear results are named; the others gave an inactive call (follow-up assays come after a bar, where shown). An excerpt weighted towards active compounds, which were near 2.2% of everything screened. Rule as the data show it, unless noted: active = inhibition above about 22%; inactive = the rest.

CCOC(=O)Cn1c2c(c(=N)c3c1CCC3)CCC2	none
Cc1cc(N)n2ncc(-c3ccc(Cl)cc3)c2n1	IEC-6 cytotox 25 | IEC-6 cytotox cf 26
COc1ccc(CN2CCN(C(=O)CC(C)C)CC2)cc1	none (no result: BaF3 parental, APP transl inh, Ba/F3 V617F tox)
O=C(Nc1ccc(-c2nc3ccc(NC(=O)c4cccs4)cc3[nH]2)cc1)c1cccs1	IEC-6 cytotox 53, BaF3 parental 102, aSyn UTR inh 122, Ba/F3 V617F tox 98 | IEC-6 cytotox cf 43
COc1cc2ncnc(NCc3cccc(F)c3F)c2cc1OC	IEC-6 cytotox 35.4 (no result: BaF3 parental, APP transl inh, Ba/F3 V617F tox) | IEC-6 cytotox cf 28.2
Cc1ccccc1NC(=O)c1ccc([N+](=O)[O-])o1	none
Cc1ccnc(NC(=O)CSc2nnc3c(n2)[nH]c2ccccc23)c1	none
O=C(Nc1ccccc1Cl)c1ccc([N+](=O)[O-])o1	IEC-6 cytotox 47 (no result: BaF3 parental, APP transl inh, Ba/F3 V617F tox) | IEC-6 cytotox cf inactive
CCn1c(Cl)c(C=O)s/c1=N\S(=O)(=O)c1ccccc1	IEC-6 cytotox 96, BaF3 parental 103, Ba/F3 V617F tox 99 (no result: APP transl inh) | IEC-6 cytotox cf 91
Cc1cc(NC(=O)CSc2nnc(-c3ccccc3)o2)no1	IEC-6 cytotox 29.1 | IEC-6 cytotox cf inactive
Cc1ccc(-n2nnnc2Sc2ccc(S(=O)(=O)NCCN(C)C)cc2[N+](=O)[O-])cc1	IEC-6 cytotox 28.0, BaF3 parental 68.0, Ba/F3 V617F tox 96.1 | IEC-6 cytotox cf 46.8
O=C(c1cc(COc2cccc3cnccc23)on1)N1CCCC(CCCO)C1 (configuration not stated)	IEC-6 cytotox 23.0 (no result: BaF3 parental, APP transl inh, Ba/F3 V617F tox) | IEC-6 cytotox cf 24.9
O=C(NC12CC3CC(CC(C3)C1)C2)c1ccc([N+](=O)[O-])o1	IEC-6 cytotox 66 (no result: BaF3 parental, APP transl inh, Ba/F3 V617F tox) | IEC-6 cytotox cf 25
O=C(Nn1c(SCc2cccc([N+](=O)[O-])c2)nc2ccccc2c1=O)c1ccccc1	none
NC(=O)N=Nc1c2[nH]c3ccccc3nc-2c2ccccc12	IEC-6 cytotox 26 (no result: APP transl inh) | IEC-6 cytotox cf inactive
CCCS(=O)(=O)c1nc(S(=O)(=O)c2ccc(C)cc2)c(NCCCN2CCCC2=O)s1	none (no result: BaF3 parental, APP transl inh, Ba/F3 V617F tox)
Oc1ccc(-c2cnc3ccccc3n2)cc1	none (no result: IEC-6 cytotox, KLF5 inhibitor, BaF3 parental, APP transl inh, Ba/F3 V617F tox)
COc1c(OC)c(O)c2c(=O)cc(-c3c(O)cccc3O)oc2c1OC	IEC-6 cytotox 23, BaF3 parental 37 | IEC-6 cytotox cf inactive
CC1CCC(C(C)C)C(OC(=O)COC(=O)c2cccn2C)C1 (configuration not stated)	none
CC(OC(=O)Cn1cnc2c1c(=O)n(C)c(=O)n2C)C(=O)NC1CCCCC1C (configuration not stated)	none (no result: IEC-6 cytotox, KLF5 inhibitor, BaF3 parental, APP transl inh, Ba/F3 V617F tox)
Clc1cccc(Nc2nc(-c3cccnc3)cs2)c1	none
O=C(Nc1cccc2ncccc12)c1ccc([N+](=O)[O-])o1	IEC-6 cytotox 98 (no result: BaF3 parental, APP transl inh, Ba/F3 V617F tox) | IEC-6 cytotox cf 24
Cc1c(NC(=O)c2ccc([N+](=O)[O-])o2)cccc1-c1nc2ncccc2o1	IEC-6 cytotox 100 (no result: BaF3 parental, APP transl inh, Ba/F3 V617F tox) | IEC-6 cytotox cf inactive
CCN1CCN(c2ccc(NC(=O)c3ccc([N+](=O)[O-])o3)cc2Cl)CC1	IEC-6 cytotox 70, BaF3 parental 48, aSyn UTR inh 126, APP transl inh 94, Ba/F3 V617F tox 76 | IEC-6 cytotox cf 45
Cc1cccc(OCCCN2C(=O)C(=O)c3cc(C)ccc32)c1	IEC-6 cytotox 44 | IEC-6 cytotox cf inactive
COc1ccc2c(c1OC)C(=O)N1C2SC(C)(C)[C@H]1C(=O)NCC(C)C (some centres not stated)	none (no result: BaF3 parental, APP transl inh, Ba/F3 V617F tox)
CC1(C)N=C(N)N=C(N)N1c1cccc(C(=O)O)c1	IEC-6 cytotox 37 | IEC-6 cytotox cf inactive
C(=N\Nc1nc2ccccc2[nH]1)/C1CCCCC1	none
Cc1cccc(S(=O)(=O)NC2CCCCCCC2)c1	none (no result: BaF3 parental, APP transl inh, Ba/F3 V617F tox)
COCCCNC(=S)Nc1cc2oc3ccccc3c2cc1OC	IEC-6 cytotox 34 (no result: BaF3 parental, APP transl inh, Ba/F3 V617F tox) | IEC-6 cytotox cf 22
CCNC(=S)NNC(=O)c1ccccn1	none
CCOC(=O)c1c(O)c(O)c(C(=O)OCC)n1-c1ccccc1	none (no result: APP transl inh)
Brc1cc2c(cc1Br)OCCOCCOCCOCCO2	none
O=C(NNC(=S)NC(=O)c1cccnc1)c1ccc(F)cc1	none (no result: APP transl inh)
Cc1nnsc1S(=O)c1ccc(Br)cc1 (configuration not stated)	none (no result: BaF3 parental, APP transl inh, Ba/F3 V617F tox)
CN(C)CCCN(C(=O)c1ccco1)c1nc2cc3c(cc2s1)OCO3	IEC-6 cytotox 45 (no result: BaF3 parental, APP transl inh, Ba/F3 V617F tox) | IEC-6 cytotox cf inactive
O=C(O)c1ccccc1NC(=O)C1CCCO1 (configuration not stated)	none
O=C(Nc1nc2ccccc2[nH]1)C1CC1	IEC-6 cytotox 33, BaF3 parental 50 | IEC-6 cytotox cf inactive
COc1cc2ncnc(NCc3ccccc3F)c2cc1OC	IEC-6 cytotox 28.5 (no result: BaF3 parental, APP transl inh, Ba/F3 V617F tox) | IEC-6 cytotox cf 33.2
Cc1ccc2c(c1)C(c1ccccc1)N(C(=O)CC(C)C)CC(=O)N2 (configuration not stated)	none (no result: BaF3 parental, APP transl inh, Ba/F3 V617F tox)
Cc1ccc(-n2c(=O)c(C#N)cc3c(=O)n4ccccc4nc32)cc1	none
CCn1cc(C(=O)NC2CCCc3c2cnn3-c2cccc(C)c2C)cn1 (configuration not stated)	IEC-6 cytotox 22 (no result: BaF3 parental, APP transl inh, Ba/F3 V617F tox) | IEC-6 cytotox cf inactive
COc1cc(Nc2c3c(nc4ccccc24)CCC3)cc(OC)c1OC	IEC-6 cytotox 84.6 (no result: BaF3 parental, APP transl inh, Ba/F3 V617F tox) | IEC-6 cytotox cf 58.4
O=c1c(C(c2ccc(F)cc2)c2c(O)nc3n(c2=O)CCS3)c(O)nc2n1CCS2	none (no result: APP transl inh)
COC(=O)c1sccc1NC(=O)c1c(-c2ccccc2)noc1C	none
COc1cc(OC)cc(C(=O)NCC(=O)Nc2ccc(-c3ccccc3)cc2)c1	IEC-6 cytotox 30.1 (no result: BaF3 parental, APP transl inh, Ba/F3 V617F tox) | IEC-6 cytotox cf inactive
CCOc1ccc(C(=O)C(CCC(CN(C)C)C(=O)c2ccc(OCC)cc2)CN(C)C)cc1 (configuration not stated)	IEC-6 cytotox 29, BaF3 parental 40, APP transl inh 92, Ba/F3 V617F tox 101 | IEC-6 cytotox cf 27
COc1ccc(N(C)C2=NS(=O)(=O)c3ccccc32)cc1	IEC-6 cytotox 54.6, BaF3 parental 61.0, Ba/F3 V617F tox 50.0 (no result: APP transl inh) | IEC-6 cytotox cf 29.5
C=CCn1c(SCC(=O)c2cccs2)nc2sc(CC)cc2c1=O	IEC-6 cytotox 30.4 | IEC-6 cytotox cf 36.1
Cc1ccc2c(CN(C)Cc3ccccc3)cc(=O)oc2c1C	IEC-6 cytotox 55.2 (no result: BaF3 parental, APP transl inh, Ba/F3 V617F tox) | IEC-6 cytotox cf 32.9
